Molecules are shown by their SMILES. Records with an inconclusive call do not appear. Active and inactive are the calls of the source. The call rests on the fitted dose curve; in most records, active means well fitted cell-killing curve with a large enough effect in the repeat runs; inconclusive means weak or mixed curves, or effect the other way; inactive means flat fitted curve, though single readings scatter.

The assay is described as follows: qHTS assay to identify small molecule agonists of the TGF-beta/Smad signaling pathway - cell viability counter screen (AID 1346829). Further: top concentration of the series differs between compounds; nearly all actives have a fitted effect of over 45% in size. Conditions: SBE-bla HEK293T viability, CellTiter-Glo luminescence, 5 h; series mostly up to 76.8 µM. The source says:
National Center for Advancing Translational Sciences [NCATS]
NIH Chemical Genomics Center [NCGC]
U.S. Environmental Protection Agency [EPA]
National Institutes of Environmental Health Sciences [NIEHS]
National Toxicology Program [NTP]
U.S. Food and Drug Administration [FDA]
Transforming growth factor beta (TGF-beta) superfamily consists of a large number of structurally related dimeric proteins that act as hormones or local mediators in regulating a wide range of biological functions. This superfamily includes TGF-betas themselves, the bone morphogenetic proteins (BMPs) and the activins. These ligands induce oligomerization of serine/threonine receptor kinases and phosphorylate the cytoplasmic signaling molecules of Smad protein family. CellSensor SBE-bla HEK 293T cell line (Life Technologies, Carlsbad, CA), responsive to TGF-beta was used to screen Tox21 10K compound library for identification of agonists/antagonists of the Smad signaling pathway. This cell line contains a beta-lactamase reporter gene under control of the Smad binding element (SBE) stably integrated into HEK 293T cells. Also cytotoxicity of the compounds was tested in parallel by measuring the cell viability using CellTiter-Glo assay system in the same wells.
Tox21 Assay Protocol Summary:
SBE-bla HEK 293T cells were dispensed at 4,000/well in 6 uL of assay medium into black wall/clear-bottom 1536-well plates using a Multidrop Combi (ThermoFisher Scientific, Waltham, MA) dispenser. After the assay plates were incubated at 37 C and 5% CO2 for an overnight, 23 nL of compounds dissolved in DMSO, positive controls or DMSO only was transferred to the assay plate by a Pintool station (Kalypsys, San Diego, CA). The assay plates were incubated at 37 C and 5% CO2 for 5 hr. One uL of LiveBLAzer B/G FRET substrate (Life Technologies) was added using a Flying Reagent Dispenser (FRD, Aurora Discovery, San Diego, CA) and the plates were incubated at room temperature for 2 hr. Fluorescence intensity (405 nm excitation, 460 nm and 530 nm emissions) was measured using an Envision plate reader (PerkinElmer, Shelton, CT). For cytotoxicity read, 4 uL of CellTiter-Glo reagent (Promega Corporation, Madison, WI) was added to each well of the assay plates using FRD. After 30min incubation at room temperature, the luminescence intensity was measured using ViewLux plate reader (PerkinElmer).
For orientation: Quantitative high-throughput screening tests each substance at several concentrations.
In the case of `O=C(Cc1ccccc1)OCc1ccccc1`, the compound was called inactive. The entry for `O=C(O)C(Br)CBr` (stereo not given) is “inactive”. As for `CC(C(=O)c1ccccc1)N(C)C` (stereo not given), the entry is “inactive”. With `O=c1oc2ccccc2c(O)c1C1CCCc2ccccc21` (stereo not given), the result was inactive. For `Nc1cnn(-c2ccccc2)c(=O)c1Cl`, the compound was classed as inactive.

As for `O=C1CN=C(c2ccccc2)c2cc([N+](=O)[O-])ccc2N1`, the call was inactive. As to `COC(=O)c1ccccc1S(=O)(=O)NC(=O)N(C)c1nc(C)nc(OC)n1`, the result was inactive. As for `COc1cc(OC)nc(NC(=O)NS(=O)(=O)c2ncccc2C(=O)N(C)C)n1`, the entry is “inactive”; as for `O=C1OC(c2ccc(O)c(S(=O)(=O)O)c2)(c2ccc(O)c(S(=O)(=O)O)c2)c2c(Br)c(Br)c(Br)c(Br)c21`, “inactive”; as for `CN1C(=S)CN=C(c2ccccc2)c2cc(Cl)ccc21`, “inactive”. Regarding `COC(=O)C1=CCCN(C)C1`, the call was inactive. For the compound `O=C(CCCN1CCC(n2c(=O)[nH]c3ccccc32)CC1)c1ccc(F)cc1`, the result was inactive. Turning to `Clc1cccc(N2CCNCC2)c1`, the result was inactive. As for `N#CCCC#N`, the entry is “inactive”. As for `CC(Oc1ccc(Oc2ncc(C(F)(F)F)cc2Cl)cc1)C(=O)O` (stereo not given), the entry is “inactive”; as for `CC(C)[N+](=O)[O-]`, “inactive”; as for `CSc1nc(N=[N+]=[N-])nc(NC(C)C)n1`, “inactive”.

On to `COc1cc(OC)nc(Oc2cccc(Oc3nc(OC)cc(OC)n3)c2C(=O)O)n1`, for which the result was inactive. As for `Cc1cc(C)c(C(=O)P(=O)(C(=O)c2c(C)cc(C)cc2C)c2ccccc2)c(C)c1`, the compound was called inactive. For the compound `CC1CN1P(=O)(N1CC1C)N1CC1C` (stereo not given), the call was inactive. For `CCOP(=O)(N=C1SCCS1)OCC`, the compound was classed as inactive. `C#CCN1C(=O)COc2cc(F)c(N3C(=O)C4=C(CCCC4)C3=O)cc21`: the result was inactive. As for `CC(C(O)c1ccccc1)N(C)C/C=C/c1ccccc1` (stereo not given), the entry is “inactive”. As for `O=C1OC(=O)C2C1C1(Cl)C(Cl)=C(Cl)C2(Cl)C1(Cl)Cl` (stereo not given), the entry is “inactive”; as for `ClC(Br)Br`, “inactive”.

For `CCOP(=O)(OCC)OP(=O)(OCC)OCC`, the compound was classed as inactive. Take `CC(C)(C)C(=O)C(Oc1ccc(Cl)cc1)n1cncn1` (stereo not given): the compound was called inactive. The entry for `COP(=S)(OC)Oc1ccc(S(N)(=O)=O)cc1` is “inactive”.

In the case of `C(CCOCC1CO1)COCC1CO1` (stereo not given), the compound was classed as inactive.

For `CC1(C)C(=O)NC(=O)NC1=O`, the compound was called inactive. With `COC(=O)COc1ccc(Cl)cc1Cl`, the result was inactive.

On to `CCCCc1ccc(O)cc1`, for which the compound was classed as inactive. With `N#Cc1c(Cl)cccc1Cl`, the call was inactive.

Consider `O=C1CN2CCOC2(c2ccccc2Cl)c2cc(Cl)ccc2N1` (stereo not given), for which the outcome was inactive. Regarding `COC(=O)c1c(C(F)F)nc(C(F)(F)F)c(C2=NCCS2)c1CC(C)C`, the compound was called inactive.

As to `C[N+](C)=CCl`, the compound was classed as inactive. In the case of `OCCBr`, the outcome was inactive. As for `N#CC(O)c1ccccc1` (stereo not given), the entry is “inactive”; as for `Cc1ncsc1CCCl`, “inactive”; as for `c1cc[c]([Hg][c]2ccccc2)cc1`, “inactive”.

Values taken from PubChem BioAssay (Tox21).
